Experimental findings from PubChem BioAssay (NCATS) are described below.

What is called viability is a read-out of living cells in per cent, often relative to untreated cells.

Values joined by “and” are separate entries in the source; they are usually repeats but may differ in a detail not shown here. Equal entries are not always repeated. Records with an inconclusive call do not appear. Unmarked numbers belong to inactive results. Active and inactive are the calls of the source. Unless noted, calls follow the shape of the dose curve; as a rule, active = well fitted curve in the direction sought with a large enough effect; inconclusive = small, poorly fitted or top-dose-only effect, or another doubt; inactive = no such curve, though single readings can be large; an effect the other way counts as inactive or inconclusive.

Assay [1] has as its target Cellular tumor antigen p53 (Homo sapiens) (UniProt P04637). As to the kind of experiment: Primary qHTS for small molecule compounds that upregulate eGFP-tagged delta133p53alpha (in N-terminal) cells. (AID 2060322). Also: nearly all actives have a fitted effect of over 75% in size. Also: potency is read from the fitted curve at half-maximal effect.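 As to activation: cells pre-induced with doxycycline then dosed without doxycycline; series mostly up to about 56 µM; 0% = DMSO vehicle and 100% = reference activator.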 The note with it: NCI-H358 eGFP-delta133p53alpha fluorescence, 24 h; activation: hits give high values. The method in brief:
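NCI-H358 cells pre-induced 24 h with 10 ng/ml doxycycline for eGFP-delta133p53alpha, plated dox-free and exposed 24 h at 37C to titrated compounds. Fixed, Hoechst-stained; gated GFP peak intensity by laser scanning cytometry, normalized to DMSO (0%) and 57.5 uM 5-azacytidine (100%).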

For assay [2], the target named is Aldehyde dehydrogenase, mitochondrial (Homo sapiens) (UniProt P05091). As to the kind of experiment: qHTS for Inhibitors of the Aldehyde Dehydrogenase Family (ALDH2) Validation screens (AID 2061302; active = well fitted inhibition curve with a large enough effect; title and protocol of this record describe different tests; also: potency is read from the fitted curve at half-maximal effect).
Assay [3] shares this target. The experiment in a line: qHTS for Inhibitors of the Aldehyde Dehydrogenase Family (ALDH2) Primary screen (AID 2061308;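 also: plate controls were vehicle for no effect and reference inhibitor for full effect; nearly all actives have a fitted effect of over 55% in size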). (In general: In qHTS, concentration-response curves come from the screen itself.)
In assay [4] the target is Retinaldehyde dehydrogenase 3 (Homo sapiens) (UniProt P47895). The experiment in a line: qHTS for Inhibitors of the Aldehyde Dehydrogenase Family (ALDH1A3) Validation screen (AID 2061312). Also: % is scaled to controls: 0 for no effect and ±100 for the full control effect; nearly all actives have a fitted effect of over 45% in size.
The target is the same in assay [5]. The experiment in a line: qHTS for Inhibitors of the Aldehyde Dehydrogenase Family (ALDH1A3) Primary screen (AID 2061315).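 Also: plate controls were DMSO vehicle for no effect and reference inhibitor for full effect.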
Assay [6] is described as follows: BET inhibitor-based combinations targeting novel dependencies in MECOM-rearranged (r) AML: SET-2 cell line (AID 2202231).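 Also: plate controls were DMSO treated cells for no effect and wells without cells for full effect; nearly all actives have a fitted effect of over 35% in size.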 The note with it: SET-2 AML cells viability, CellTiter-Glo luminescence, 48 h; viability: hits give low values, series mostly up to about 46 µM. The method in brief:
(§1)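 500 cells/well; 11-pt dose curve; 48 h, standard incubator; CellTiter-Glo luminescence after 15 min RT; DMSO/empty-well normalization; AUC plus Z-AUC (mean-centered within each line).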
Background: Cellular ATP, detected with luciferase, serves as a proxy for viable cell number.

A short description of assay [7]: BET inhibitor-based combinations targeting novel dependencies in MECOM-rearranged (r) AML: OCI-AML3 cell line (AID 2202232). Also: nearly all actives have a fitted effect of over 35% in size. Also: potency is read from the fitted curve at half-maximal effect. The note with it: Potency: OCI-AML3 viability. The method in brief:
as §1

Assay [8] in a line: BET inhibitor-based combinations targeting novel dependencies in MECOM-rearranged (r) AML: MV-4-11 cell line (AID 2202233). Also: nearly all actives have a fitted effect of over 45% in size. Also: potency is read from the fitted curve at half-maximal effect. The method, boiled down:
(§2)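 Cells were plated at 500 per well and exposed to each drug across an 11-point dose range for 48 hr at standard incubator conditions. Viability was read by CellTiter-Glo luminescence, and activity was expressed as AUC and per-cell-line Z-transformed AUC.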

Assay [9] can be described thus: BET inhibitor-based combinations targeting novel dependencies in MECOM-rearranged (r) AML: HNT-34 cell line (AID 2202234). Also: nearly all actives have a fitted effect of over 35% in size. Also: potency is read from the fitted curve at half-maximal effect. The method in brief:
as §2

Assay [10] is described as follows: BET inhibitor-based combinations targeting novel dependencies in MECOM-rearranged (r) AML: UCSD-AML1 cell line (AID 2202235). Also: nearly all actives have a fitted effect of over 40% in size. Also: potency is read from the fitted curve at half-maximal effect. The method in brief:
as §2

A short description of assay [11]: BET inhibitor-based combinations targeting novel dependencies in MECOM-rearranged (r) AML: AML-191 cell line (AID 2202236; also: nearly all actives have a fitted effect of over 35% in size; also: potency is read from the fitted curve at half-maximal effect). The method, boiled down:
as §1

Assay [12] in a line: BET inhibitor-based combinations targeting novel dependencies in MECOM-rearranged (r) AML: AML-194 cell line (AID 2202237; also: nearly all actives have a fitted effect of over 40% in size; also: potency is read from the fitted curve at half-maximal effect). The method in brief:
as §1

Assay [13] can be described thus: qHTS for Inhibitors of the Aldehyde Dehydrogenase Family (ALDH1A2, ALDH1A3, ALDH2, ALDH3A1) (AID 2061307). Also: test system not described further here; potency is read from the fitted curve at half-maximal effect; nearly all actives have a fitted effect of over 50% in size.
Assay [14] addresses Aldehyde dehydrogenase 1A1 (Homo sapiens) (UniProt P00352). The experiment in a line: qHTS for Inhibitors of the Aldehyde Dehydrogenase Family (ALDH1A1) Confirmatory screens (AID 2061316). Also: potency is read from the fitted curve at half-maximal effect; nearly all actives have a fitted effect of over 65% in size.

Chain of Cellular tumor antigen p53 (Homo sapiens) (P04637 whole entry, looked up): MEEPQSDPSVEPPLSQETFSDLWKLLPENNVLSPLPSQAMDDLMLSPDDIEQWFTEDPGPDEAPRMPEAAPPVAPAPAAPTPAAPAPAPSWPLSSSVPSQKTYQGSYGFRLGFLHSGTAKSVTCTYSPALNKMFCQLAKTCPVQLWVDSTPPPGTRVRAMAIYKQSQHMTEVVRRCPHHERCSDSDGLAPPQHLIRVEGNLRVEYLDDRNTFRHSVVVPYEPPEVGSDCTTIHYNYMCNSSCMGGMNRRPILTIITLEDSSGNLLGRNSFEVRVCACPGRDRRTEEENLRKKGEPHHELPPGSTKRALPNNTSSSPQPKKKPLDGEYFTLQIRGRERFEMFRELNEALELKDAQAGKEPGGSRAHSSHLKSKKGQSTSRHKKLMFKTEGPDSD

With `CC(=O)NC[C@H]1CN(c2ccc(N3CCOCC3)c(F)c2)C(=O)O1`, in [1], the activation was 20.9% and -21.5% and 0.955%. Further, the Potency result in [2], in assay [3], in [4], in assay [5], in assay [7] and in [8] was “inactive” in each case. Moreover, the Potency entry in assay [9], in assay [10], in assay [11] and in assay [12] was “inactive” each time. For the same molecule, the viability in assay [6] was 105%.

`COc1ccccc1N1CCN(CCN(C(=O)C2CCCCC2)c2ccccn2)CC1`: in assay [1], the activation is -36.9% and -0.333% and -10.7%. Moreover, the Potency entry in assay [2], in assay [3], in assay [4], in assay [5], in [7] and in [10] was “inactive” throughout. Also, the Potency entry in assay [11] and in assay [12] was “inactive” throughout.

For the molecule `O=c1onc2cnc3ccccc3n12`, the activation in assay [1] was 14.8%. The Potency in assay [2] is 6.31 µM (active); in [13], 0.0318 µM (active); in assay [14] it was 4 µM (active).

In the case of `CNCCCC12CCC(c3ccccc31)c1ccccc12`, the activation in assay [1] was -7.08% and 22.3% and 47.4%. Besides, the Potency entry in assay [2], in assay [3], in assay [4] and in [5] was “inactive” throughout. The Potency was 18.6 µM (active) in assay [7]; 29.5 µM (active) in [8]; 23.5 µM (active) in [9]; 23.5 µM (active) in assay [11]; 26.3 µM (active) in [12].

On to `CC[C@H]1OC(=O)[C@H](C)[C@@H](O[C@H]2C[C@@](C)(OC)[C@@H](O)[C@H](C)O2)[C@H](C)[C@@H](O[C@@H]2O[C@H](C)C[C@H](NC)[C@H]2O)[C@](C)(O)C[C@@H](C)CN(C)[C@H](C)[C@@H](O)[C@]1(C)O`, for which, in assay [1], the activation was -4.2%. Besides, the Potency entry in assay [2] and in [4] was “inactive” each time.

`Brc1c(Br)c(Br)c2[nH]cnc2c1Br`: the activation in [1] is -55.8%. Moreover, the Potency entry in [2] and in assay [4] was “inactive” each time.

`CCCCNc1ccc(C(=O)OCCN(C)C)cc1`: the activation in [1] is -9.6% and 10.7%. The Potency entry in assay [2] and in assay [4] was “inactive” in each case.

On to `O=C1NCN(c2ccccc2)C12CCN(CCCC(c1ccc(F)cc1)c1ccc(F)cc1)CC2`, for which the activation in assay [1] is -12.6% and -53.2%. Moreover, the Potency entry in assay [2] and in assay [4] was “inactive” throughout.

`O=C(O)c1cc([N+](=O)[O-])ccc1NCCCc1ccccc1`: the activation in assay [1] was -7.19%. Also, the Potency entry in assay [2] and in [4] was “inactive” throughout.

As for `CN(C)CCCN1c2ccccc2Sc2ccc(Cl)cc21`, the activation in [1] is -15.3%. In addition, the Potency entry in [2] and in assay [4] was “inactive” each time.

Regarding `COc1cc(C(O)C(=O)O)ccc1O` (stereo not drawn), the activation in [1] was -11.9%. In addition, the Potency entry in [2] and in assay [4] was “inactive” throughout.

In the case of `NCCCNCCSP(=O)(O)O`, the activation in [1] is 5.02% and 16.3%. For the same molecule, the Potency result in [2] and in assay [4] was “inactive” throughout.

In the case of `CCCCOC(=O)NS(=O)(=O)c1sc(CC(C)C)cc1-c1ccc(Cn2c(CC)nc3c(C)cc(C)nc32)cc1`, in [1], the activation is -46.4%. Besides, the Potency entry in assay [2] and in assay [4] was “inactive” in each case.

Consider `CN(C)CCCN1c2ccccc2Sc2ccc(C(F)(F)F)cc21`, for which the activation in [1] was 25.1% and 58.3%. The Potency result in assay [2] and in assay [4] was “inactive” each time.

For `COc1cc2ncnc(Nc3cccc(Cl)c3)c2cc1OC`, the activation in [1] is 23.2% and -41%. For the same molecule, the Potency result in assay [2], in [3], in [4] and in assay [5] was “inactive” each time. The Potency in [8] was 8.33 µM (active); in [9], 13.2 µM (active); in [10] it was 18.6 µM (active).

Regarding `CN(C)S(=O)(=O)c1ccc2c(c1)/C(=C/c1cc3c([nH]1)CCCC3)C(=O)N2`, the Potency in assay [1] was 6.75 µM (active). In addition, the Potency result in assay [2] and in assay [4] was “inactive” each time.

Consider `Cc1nc2sccn2c(=O)c1CCN1CCC(=C(c2ccc(F)cc2)c2ccc(F)cc2)CC1`, for which, in assay [1], the activation is -20.9% and -40.8%. The Potency result in [2] and in [4] was “inactive” throughout.

Consider `COc1cc2nc(N3CCN(C(=O)c4ccco4)CC3)nc(N)c2cc1OC`, for which the activation in assay [1] was 2.51% and 14.7% and 81.5%. In addition, the Potency result in [2] and in assay [4] was “inactive” in each case.

Take `C[C@H](O)C(=O)C1=Nc2c(nc(N)[nH]c2=O)NC1`: the activation in assay [1] was -8.4%. Further, the Potency result in [2] and in [4] was “inactive” in each case.

Consider `CNCCC=C1c2ccccc2CCc2ccccc21`, for which the activation in [1] is 33%. Further, the Potency result in assay [2] and in [4] was “inactive” throughout.

Turning to `CN1C(=O)CC[C@H]1c1cccnc1`, the activation in [1] is -11.7% and 28%. The Potency entry in assay [2] and in assay [4] was “inactive” each time.

Turning to `Nc1nc2ccc(OC(F)(F)F)cc2s1`, the activation in assay [1] is -8.55% and 47.5%. Further, the Potency result in [2] and in [4] was “inactive” in each case. Also, the viability in assay [6] was 89.4%. The Potency in assay [7] was 20.9 µM (active); in [9], 16.6 µM (active); in assay [10], 26.3 µM (active).
